Only some compounds are listed: those with a hit (about 4.8% of all), similar ones and a draw of the others.
HIF act – HIF pathway transcriptional activation | activation, % at 7.5 µM (by protocol) | AID 1910 | hit rate 0.32% among 300,000 | U2OS HRE-luciferase reporter, luminescence; normalized: DMSO 0%, desferrioxamine 100%;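 active = mean activation of at least 10% of the iron chelator positive control signal, with at least half of replicates also reaching 10%; inconclusive = mean and replicate majority disagree about reaching 10%; inactive = mean and most replicates under 10%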
ALR H2O2 inh – inhibitors of human sulfhydryl oxidase ALR | purified ALR, DTT oxidation, H2O2 HRP-luminol luminescence | P55789 | hit rate 3.8% among 290,000 | inhibition, % (concentration not given with the values) | AID 485317;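 active = mean replicate inhibition above about 79%, with every replicate also reaching it, limit read from the data; inconclusive = only one of the two criteria met; inactive = mean below limit and not every replicate reaching it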
Target sequence (P55789 whole entry, looked up): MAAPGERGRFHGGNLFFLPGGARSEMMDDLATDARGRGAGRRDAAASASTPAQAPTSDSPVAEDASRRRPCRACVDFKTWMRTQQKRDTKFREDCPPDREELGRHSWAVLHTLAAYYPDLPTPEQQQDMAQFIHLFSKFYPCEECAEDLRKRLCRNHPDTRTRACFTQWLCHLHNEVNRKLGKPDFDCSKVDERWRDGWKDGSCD
Mot1-301 SUMO – SUMOylation pathway inhibition by Mot1-301 growth rescue; S. cerevisiae Mot1-301 growth rescue, ATP luminescence, 38.5C; percent above DMSO median, 100 means doubled; growth rescue, % at 18.8 µM; hit rate 1% among 320,000; AID 2716;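 active = every valid replicate shows activation above 250% relative to neutral control wells; inactive = the rest, any valid replicate at or below 250%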;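 note: OY570 slx delta 5 strain wells were the positive control but not used for scaling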
AI-2 QS mod – modulators of Vibrio harveyi AI-2 quorum sensing system; Vibrio harveyi JMH597 AI-2 luminescence/OD600 ratio, 9 h; hits give low values; strain lacks LuxN and CqsS sensors; 0 = neutral-control median; activity change, % at 7.5 µM; hit rate 0.4% among 300,000; AID 2094; in the data active = activity change below about -75%, passing the limit was not always enough; inconclusive = no clear call, values can overlap the other calls;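 note: luminescence divided by OD600 gain over 9 h not by final OD600 alone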
Numbers without * were called inactive; u = inconclusive; x = no result given; ! = a repeat was not active.

SMILES	HIF act	ALR H2O2 inh	Mot1-301 SUMO	AI-2 QS mod
OCCn1c(-c2ccc(F)cc2)csc1=Nc1ccccc1	1	96*	239	3
Cc1n[nH]c(C)c1S(=O)(=O)N(C)Cc1ccco1	x	-1	95	x
O=C(COc1ccc(F)cc1)Nc1nnc(S(=O)(=O)N2CCCC2)s1	0	x	-2	4
CCN1CCN(c2cc(C)c3cc(NC(=S)N4CCN(c5ccccc5)CC4)ccc3n2)CC1	2	20	127	24
CC(=O)Nc1ccc(S(=O)(=O)Nc2ccc(S(=O)(=O)Nc3nc(C)cc(C)n3)cc2)cc1	0	-4	-4	17
COc1cccc(NC(=O)c2cccc(N3C(=O)C4C5C=CC(C5)C4C3=O)c2)c1 (stereo unspecified)	1	-7	-15	14
COc1ccc(CNC(=O)CS(=O)Cc2nc(-c3ccccc3C)oc2C)cc1 (stereo unspecified)	0	99*	11	10
O=C1c2ccccc2NC(c2ccc(O)c(O)c2)N1c1ccccc1Cl (stereo unspecified)	-3	100*	147	15
CC(/C=N/n1c(-c2ccco2)n[nH]c1=S)=C\c1ccco1	0	69	-14	18
Cc1ccc(C)c(OCC(O)CN2CCCCC2C)c1 (stereo unspecified)	0	-1	5	12
N#CCCn1cc(C(CC(=O)c2ccc(Br)cc2)C(=O)O)c2ccccc21 (stereo unspecified)	x	91*	-16	22
COc1cc(/C=C2/C(=O)NN(c3cccc(Cl)c3)C2=O)cc(OC)c1O	0	91*	36	21
COC(=O)c1sc(S(=O)(=O)N2CCCCC2C)c(C(=O)OC)c1C (stereo unspecified)	x	2	-4	x
O=C(Nc1ccccc1O)c1ccc(NS(=O)(=O)c2cccc3cccnc23)cc1	127*	44	-3	11
N=C(N)SCc1cn2ccccc2n1	0	98*	-26	1
O=C1N=C(c2ccccc2)C(c2ccccc2)N1 (stereo unspecified)	0	99*	18	25
CCc1ccc(CNC(=O)c2ccc3nc(C4CCCCC4)oc3c2)nc1	0	2	-1	18
CC(=O)N(C)c1ccc(NS(=O)(=O)c2cccc3nsnc23)cc1	0	-49	85	8
Cc1nnc(SCC(=O)c2ccccc2F)n1Cc1ccccc1	0	94*	-16	8
c1ccc(-c2nnc(-c3ccccn3)nn2)nc1	2	-16	-28	11
CCN(CC)S(=O)(=O)c1ccc2c(c1)nc(CCC(=O)OCC(=O)Nc1cc(Cl)cc(Cl)c1)n2C	0	-1	-6	22
O=C(C1CCC1)N1CCN(c2ccc(Cl)cc2)CC1	0	93*	-19	5
CCOC(=O)c1c(C)[nH]c(C(C)=O)c1C	0	-5	-6	14
COc1cc([C@@H]2Oc3cc(C4Oc5cc(O)cc(O)c5C(=O)[C@H]4O)ccc3O[C@H]2CO)ccc1O (stereo partly specified)	x	99*	-7	x
COc1ccc([C@@]2(C(C)C)ON(c3ccccc3C(F)(F)F)C2=O)cc1	x	1	18	x
SMILES	HIF act	ALR H2O2 inh	Mot1-301 SUMO	AI-2 QS mod
CN(C)c1ccc(/C=N/NC(=O)c2ccc3c(c2)OCO3)cc1	2	98*	-10	26
O=S(=O)(c1ccc(Cl)cc1)N1CCN(C(=S)Nc2ccccc2F)CC1	0	1	38	0
COc1cc(/C=N/Nc2nn3cnnc3c3ccccc23)ccc1O	0	4	5	9
COc1cc(NS(=O)(=O)c2ccc(NC(=O)COc3ccccc3Cl)cc2)nc(OC)n1	-1	93*	-22	8
Cc1nc(C#N)c(N/N=C/c2c(F)cccc2Cl)o1	1	98*	-5	8
CCCN1C(=O)c2ccccc2NC1c1ccc(OC)cc1O (stereo unspecified)	0	88*	-9	23
O=C1CSC(c2ccccc2[N+](=O)[O-])N1c1ccccc1 (stereo unspecified)	0	99*	-16	10
COc1cc(OC)cc(C(=O)NNC(=O)C2CCCC2)c1	-20	-2	331*	19
O=C(NC(=S)NNC(=O)c1ccccc1[N+](=O)[O-])c1ccc(Br)cc1	2	99*	1	17
COc1ccc(/C=C(/NC(=O)c2cccc([N+](=O)[O-])c2)C(=O)O)cc1	1	9	-21	3
COC(=O)Cc1coc2cc(OC)ccc12	x	-2	5	x
NC1=NC(c2ccccc2C(F)(F)F)N(c2ccc(F)c(Cl)c2)C(N)=N1 (stereo unspecified)	-1	-8	-2	8
N#Cc1ccc(N=c2ssnc2Cl)cc1	1	6	303*!	27
COCCN(C(=O)COC(=O)/C=C/c1ccc2c(c1)OCO2)c1c(N)n(Cc2ccccc2)c(=O)[nH]c1=O	-1	-2	-8	x
Cc1cccc(Sc2c([N+](=O)[O-])ncn2C)n1	0	26	-10	31
CCCn1nc(NS(=O)(=O)c2cccc3nonc23)c2cc3cc(C)ccc3nc21	0	37	-14	22
CC(Oc1ccc(F)cc1)C(=O)Nc1ccccc1N1CCCCC1 (stereo unspecified)	0	8	1	16
CCCCNC(=O)CS(=O)Cc1nc(-c2cccc(C)c2)oc1C (stereo unspecified)	0	99*	-11	39
COc1ccc(N=C2C(=O)N3CCCc4cccc2c43)cc1	392*	99*	-9	17
CC(Sc1n[nH]c(-c2cccs2)n1)C(=O)N1CCCC1 (stereo unspecified)	x	-3	-16	x
COC(=O)c1ccccc1NC(=O)CNCCc1ccc(OC)c(OC)c1	-1	-1	-11	-2
CCOC(=O)C1=C(c2ccccc2)NC(N)=NC1c1ccc(OCc2ccc(C(=O)OC)cc2)cc1 (stereo unspecified)	-1	-49	1	-92*
O=C(CSc1nnc(-c2ccco2)o1)c1ccc[nH]1	1	98*	7	6
CC(=O)NC(Cc1ccc(F)cc1)C(=O)NC1CCN(C(=O)NCc2ccccc2)CC1 (stereo unspecified)	-1	x	6	5
CCOC(=O)c1sc(N)c(C#N)c1CSc1nc2ccc(C)cc2[nH]1	0	91*	8	18
SMILES	HIF act	ALR H2O2 inh	Mot1-301 SUMO	AI-2 QS mod
COc1ccc(/C(C)=N/NC(=O)c2cccc(S(=O)(=O)N3CCCC3)c2)c(O)c1	33*	6	-10	46
Cc1ccc(S(=O)(=O)NNC(=O)CCC(=O)Nc2ccccc2Cl)cc1	x	4	8	13
Cc1ccc(-n2c(COc3cccc(C)c3)n[nH]c2=S)cc1	0	35	-13	15
CCc1cccc(C)c1NC(=O)c1cc(=O)[nH]c2ccc(S(=O)(=O)N3CCOCC3)cc12	x	-2	-4	x
CCCn1c(C(O)c2cccc(OC)c2)nc2ccccc21 (stereo unspecified)	-1	x	x	18
COc1ccc(S(=O)(=O)NCc2ccc(C(=O)O)cc2)cc1	-1	-6	8	21
O=C1CC(N2CCc3ccccc32)C(=O)N1c1ccccc1 (stereo unspecified)	2	99*	0	20
CC1CCCCN1CCCNC(=O)CN1C(=O)c2cccnc2Oc2ccccc21 (stereo unspecified)	0	-28	-16	-2
CCC(=O)Oc1ccc(C/C(=N\O)c2ccc(O)cc2O)o1	1	98*	-18	15
